Screens as filed in PubChem BioAssay.
The list is not random: actives were taken first. Their share in the collection is about 7.5%.
VACV Venus inh: qHTS for Stage-Specific Inhibitors of Vaccinia Orthopoxvirus: Venus Reporter Primary qHTS; Vaccinia virus Venus reporter expression, fluorescence; Potency, µM (titrated, usually from 36.5 µM), for inactives: at the highest dose activity change, negative = inhibition, most hits filed as inhibitors; 0.46% of 330,000 active; calls by dose curve; tested in A549 cells; note: potency is the fitted concentration of half-maximal effect; nearly all actives have a fitted effect of over 30% in size
FBPA Giardia inh: qHTS Assay for Inhibitors of Fructose-1,6-bisphosphate Aldolase from Giardia Lamblia | A8B2U2 | purified Giardia FBPA | Potency, µM (highest dose often 59.6 µM), for inactives: at the top dose activity, negative = inhibition, usual class: inhibitors | 0.71% of 290,000 active | AID 2451, 2010; note: potency is the fitted concentration of half-maximal effect; nearly all actives have a fitted effect of over 55% in size
Target sequence (A8B2U2 whole entry, looked up): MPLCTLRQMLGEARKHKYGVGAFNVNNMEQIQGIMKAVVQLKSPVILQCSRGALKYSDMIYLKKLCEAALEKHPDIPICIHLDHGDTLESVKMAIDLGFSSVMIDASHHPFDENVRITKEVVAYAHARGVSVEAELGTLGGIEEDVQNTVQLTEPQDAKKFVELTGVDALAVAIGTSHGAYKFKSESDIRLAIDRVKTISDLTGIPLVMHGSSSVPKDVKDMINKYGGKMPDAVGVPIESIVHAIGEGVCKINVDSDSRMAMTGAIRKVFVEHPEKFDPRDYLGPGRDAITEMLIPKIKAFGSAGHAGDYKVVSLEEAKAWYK
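Giardia FBPA (40 nM reagent) was preincubated 10 min at RT with compound (up to 57.5 uM final), then substrate plus GAPDH/TPI/NAD/arsenate coupling system with diaphorase/resazurin was added; resorufin fluorescence (525/598 nm) was read after 20 min.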
HCMV inh: qHTS Assay for inhibitors of the human cytomegalovirus (HCMV); activity change, negative = inhibition, % at 57.5 µM; 4.5% of 410,000 active; HFF cells, HCMV-luciferase reporter, 72 h; stronger effect = lower value; AID 1259415, 2018; in the data active = activity change below about -60%; inconclusive = no clear call, values can overlap the other calls; inactive = above about -39%
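Screen run at 2 compound doses on HFFs infected with reporter HCMV, MOI 1 PFU/cell. Luciferase activity from cell lysates at 72 h post infection gave inhibition relative to buffer-only and Salinomycin wells.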
Vaccinia mCherry: qHTS for Stage-Specific Inhibitors of Vaccinia Orthopoxvirus: mCherry Reporter Primary qHTS. Vaccinia virus mCherry reporter infection, fluorescence. Potency, µM (doses to about 36.5 µM), for the others: at the top dose activity change, negative = inhibition, hits mostly inhibitors. 0.63% of 310,000 active; calls by dose curve; tested in A549 cells; note: potency is the fitted concentration of half-maximal effect; nearly all actives have a fitted effect of over 35% in size
FMDV inh: High Throughput Screening for Foot and Mouth Disease Virus Antivirals; FMDV antiviral cell-based qHTS; Potency, µM (highest dose often 57.9 µM), for inactives: top-dose activity change, negative = inhibition, hits mostly inhibitors; 1.2% of 410,000 active; AID 1159524, 2015; calls by dose curve; tested in HEK293T cells; note: read-out not given here; potency is the fitted concentration of half-maximal effect; nearly all actives have a fitted effect of over 45% in size
HCV inh: qHTS Assay for Inhibitors of Hepatitis C Virus (HCV); Huh7.5.1 HCVcc-Cre infection, luciferase reporter, 44 h; Potency, µM (highest dose often 41.8 µM), without a hit: at the highest dose activity change, negative = inhibition, usual class: inhibitors; 3.4% of 340,000 active; AID 651820, 2012; note: potency is the fitted concentration of half-maximal effect
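Whole-lifecycle infectious HCVcc-Cre system; cells 1,000/well, compound then virus (~0.5 moi) added 4 h after plating, 44 h culture. Luciferase read 15 sec following 15 min substrate incubation, room temp.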
The depositor's hits bear a star; i = inactive; ? = inconclusive; . = no result given; ! = not active in a repeat; [ ] = another dose, or the depositor's remark. Unless noted, calls come from the whole dose curve; as a rule, active = well fitted curve in the direction sought with a large enough effect; inconclusive = small, poorly fitted or top-dose-only effect, or another doubt; inactive = no such curve, though single readings can be large; an effect the other way counts as inactive or inconclusive. % is set by controls: 0 for no effect and ±100 for the full control effect.

SMILES | VACV Venus inh | FBPA Giardia inh | HCMV inh | Vaccinia mCherry | FMDV inh | HCV inh
CC(=O)c1c(C)[nH]c(C(=O)COc2cc(C)ccc2C(C)C)c1C | ? | -17% | ? | ? | -14% | 5.6µM*
CC1N(C)c2cc(NC(=O)c3ccco3)c(P(=O)(Nc3ccc([N+](=O)[O-])cc3)N3CCOCC3)cc2C1(C)C (stereo not drawn) | 10% | -22% | ? | -14% | -8% | 8.9µM*
COc1ccccc1N(C)c1cc2c(c3c1ccn3C)C1CCC2C1 (stereo not drawn) | 6% | . | -89* | 64% | -10% | .
Cc1ccc(NC(=S)/N=C(\N)Nc2nc(C)c3ccccc3n2)cc1C | -23% | -1% | -35 | -12% | -25% | 11µM*
O=C(Cc1nc2ccccc2[nH]1)c1cccc([N+](=O)[O-])c1 | . | -19% | -17 | . | -20% | 11µM*
COc1ccc(CN(Cc2ccccc2)C(=O)c2ccno2)cc1COc1ccc(NC(C)=O)cc1 | -8% | . | . | i | . | .
Cc1ccc(-c2noc(C3CCCN(C(=O)c4ccccc4Br)C3)n2)cc1 (stereo not drawn) | . | -3% | ? | . | 5% | 10µM*
CCc1cccc(NC(=O)C2CCN(S(=O)(=O)c3ccc4c(c3)CC(C)N4C(C)=O)CC2)c1 (stereo not drawn) | ? | -3% | -85* | -24% | 14µM* | ?
CS(=O)(=O)N(CC(=O)N1CCCC1)c1cccc(F)c1 | -4% | 18% | 24 | i | 1% | 10%
N#Cc1nc(Cc2ccccc2)oc1N1CCN(c2ccccc2)CC1 | -14% | 8% | -18 | i | . | 1%
Fc1cccc(NCc2cccn2-c2nnc(N3CCOCC3)s2)c1 | 1% | . | 21 | 2% | -17% | .
O=C(O)C(Cc1ccc(OS(=O)(=O)Cc2ccccc2)cc1)NS(=O)(=O)Cc1ccccc1 (stereo not drawn) | -12% | . | -60* | i | -2% | 6%
CCCCCCCCCCCCCCCC(=O)Nc1ccn(C2OC(CO)C(O)C2O)c(=O)n1 (stereo not drawn) | ? | . | -98* | ? | -18% | -27%
CCc1ccc(/C=N/NC(=O)c2ccccn2)cc1 | -26% | -21% | -2 | i | 13µM* | -18%
CC(=O)N(/N=C1\Sc2ccccc2C1=O)c1ccc(C)cc1C | 0% | 0% | -86* | -8% | ? | 4%
C/C(=N\NC(=O)c1ccc(C)cc1C)c1ccc2c(c1)Nc1ccccc1S2 | ? | -7% | 0 | ? | ? | 3.5µM*
O=C(O[C@H]1CC[C@@]23CCCN2C(=O)CCC[C@H]3[C@H]1Cc1ccccc1)N1CCN(c2ccccc2)CC1 | . | . | 3 | . | . | .
Cc1ccc2c(C)c(C(=O)NCCN3CCOC3=O)oc2c1C | -8% | -4% | 39 | -4% | 26% | -19%
CNc1c(Br)cc(/C=C2\C=C(C(O)c3cc(Br)c(NC)c(Br)c3)c3ccccc32)cc1Br (stereo not drawn) | 1% | . | . | -6% | . | .
CC(=O)c1ccc2c(c1)Nc1ccccc1S2 | -11% | 1% | -9 | -23% | 0% | ?
CS(=O)(=O)c1nc(-c2ccc(F)cc2)cc(C(F)(F)F)n1 | ? | 1% | -99* | ? | 28µM* | 6.3µM*
O=C(OCCOc1ccccc1)c1cc(S(=O)(=O)N2CCOCC2)c(Cl)cc1Cl | -8% | . | -63* | 0% | ? | .
COc1ccc(OC)c(NC(=O)COc2ccc(S(=O)(=O)N3CCCC3)cc2)c1 | -15% | -6% | -36 | -12% | 14% | ?
O=C(c1ccccc1)[C@@H]1[C@@H]2C(=O)N(c3ccc(F)cc3)C(=O)[C@@H]2C2CCCN21 (stereo partly drawn) | . | -10% | -67* | . | -16% | 13%
COc1ccc(Oc2ccc(/C=N/NC(=O)c3cccnc3)cc2[N+](=O)[O-])cc1 | -15% | -1% | -80* | -24% | 0% | ?
SMILES | VACV Venus inh | FBPA Giardia inh | HCMV inh | Vaccinia mCherry | FMDV inh | HCV inh
O=C1/C(=C/c2ccncc2)CCC/C1=C\c1ccncc1 | 11µM* | 4% | -100* | 10µM* | 14µM* | 6.3µM*
S=c1nc(-c2csc3c2CCCC3)[nH][nH]1 | . | 5% | ? | . | -5% | -11%
COC(=O)C(O)C1C(C)(C)C(OC(C)=O)C2CC3=C4CC(=O)OC(c5ccoc5)[C@]4(C)CCC3[C@@]1(C)C2=O (stereo partly drawn) | -5% | 3% | . | -19% | 0% | .
Cc1cccc2cc(C(c3nnnn3Cc3ccccc3)N3CCCc4ccccc43)c(=O)[nH]c12 (stereo not drawn) | -4% | 2% | -83* | 2% | 36% | .
CC(C)CCn1c(=O)c2ccccc2n2c(CCl)nnc12 | -18% | 0% | 15 | -10% | 32µM* | ?
Cc1nc(CC(=O)Nc2cc(Cl)ccc2C)cs1 | -9% | . | ? | 0% | -7% | .
COc1ccc(CCNC(=O)CCc2c(C)nc3c(c(C)nn3-c3ccccc3)c2C)c(OC)c1 | -15% | . | 1 | -19% | -25% | .
CCN(CC)C(=S)SSC(=S)N(CC)CC | -6% | 18µM*! | -15 | -7% | -12% | .
CC1Sc2ccc(S(=O)(=O)CCC(=O)N3CCCCC3)cc2NC1=O (stereo not drawn) | -15% | 1% | -27 | -20% | 41% | 0%
CCc1ccc(NC(=O)C(C)OC(=O)c2ccc(NS(=O)(=O)c3ccc(C)c([N+](=O)[O-])c3)cc2)cc1 (stereo not drawn) | ? | 11% | 62 | ? | -17% | 11µM*
COC(=O)c1ccc(N2CCCCC2)c(NS(=O)(=O)c2ccc(C)cc2)c1 | 1% | -9% | 9 | -5% | . | 13µM*
CN(c1ccc([N+](=O)[O-])cc1C(N)=O)C1CCCCC1 | -9% | 2% | -19 | -2% | -24% | -1%
COc1ccccc1NC(=S)N1C2CCC1CC(NC(=O)NC13CC4CC(CC(C4)C1)C3)C2 (stereo not drawn) | -29% | 0% | ? | ? | -15% | -18%
CC1(C(=O)NS(=O)(=O)c2ccccc2C(F)(F)F)CCN1C(=O)CCc1ccccc1 (stereo not drawn) | -10% | . | 9 | i | 9% | .
COc1ccc(OCc2nc3ccc(S(=O)(=O)Nc4ccccc4Cl)cc3[nH]2)cc1 | ? | 12% | -6 | ? | -13% | -25%
CC(C)c1c(C(=O)Nc2ccccc2)c(-c2ccccc2)c(-c2ccc(F)cc2)n1CC[C@@H](O)C[C@@H](O)CC(=O)O | -5% | 15% | -67* | -8% | -13% | .
CCc1nc2ccccc2c(C(=O)Oc2cccc3cccnc23)c1C | . | 10% | 27 | . | -12% | 2.2µM*
COc1cc(C=C2C(=O)C=CC2=O)ccc1O | ? | . | -88* | ? | ? | .
O=C(O)c1ccc(N/N=C/c2cn(Cc3ccccc3F)c3ccccc23)cc1 | 0%[7.34 µM] | -1% | 0 | ? | ? | 6%
COC(=O)C1=C(C(=O)OC)[C@@H]2N(Cc3ccccc3)c3ccccc3[C@@]23C[C@@H](C(=O)OC)N(S(=O)(=O)c2ccc(C#N)cc2)C3=N1 | . | 4%[12.9 µM] | . | . | . | .
Cc1nn(Cc2ccc(Cl)c(Cl)c2)c(C)c1NC(=O)c1cc(CC(C)C)on1 | ? | -3% | -31 | 11µM* | ? | 11µM*
